Screening results deposited in PubChem BioAssay by National Center for Advancing Translational Sciences (NCATS).
LDHA block: inhibitors of human lactate dehydrogenase A | activity change, % (values are at about 110 or 230 µM) | purified LDHA, NADH/diaphorase-resazurin fluorescence; stronger effect = lower value | AID 1347041 | 480,000 compounds, 0.15% hits | P00338; in the data active = activity change below about -30%; inconclusive = mostly about -25% to -30%
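Human LDH5 at 2 nM final in Tris HCl pH 7.4 with 0.06 mM NADH and 0.2 mM pyruvate, reacted 5 minutes at room temperature. Remaining NADH coupled via diaphorase/resazurin; resorufin fluorescence read at 0 and 20 minutes, normalized to enzyme-free and DMSO wells.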
TDP1 cell CPT: growth inhibition of DT40 Tdp1-/-;hTDP1 cells with camptothecin (screen for TDP1 inhibitors); Potency, µM (titrated, usually from 46.2 µM), hits mostly inhibitors; 420,000 compounds, 12% hits; chicken DT40 Tdp1-/-;hTDP1 cells + 20 nM CPT, ATP luminescence, 48 h; also: nearly all actives have a fitted effect of over 55% in size
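Chicken DT40 Tdp1-/- cells stably complemented with human TDP1 were seeded at 400 cells/well in medium containing 20 nM camptothecin, exposed to pin-transferred compounds, and grown at 37 °C for at least 48 hr. Viability was read as ATP luminescence.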
RORgamma inh: blocks mouse ROR gamma transcriptional activity; Potency, µM (series often up to 53.6 µM), actives largely listed as inhibitors; P51450; 310,000 compounds, 5.4% hits; Drosophila S2 Gal4-RORgamma UAS-luciferase reporter, 20 h; also: nearly all actives have a fitted effect of over 60% in size
Target sequence (P51450 whole entry, looked up, the tested form may be a part): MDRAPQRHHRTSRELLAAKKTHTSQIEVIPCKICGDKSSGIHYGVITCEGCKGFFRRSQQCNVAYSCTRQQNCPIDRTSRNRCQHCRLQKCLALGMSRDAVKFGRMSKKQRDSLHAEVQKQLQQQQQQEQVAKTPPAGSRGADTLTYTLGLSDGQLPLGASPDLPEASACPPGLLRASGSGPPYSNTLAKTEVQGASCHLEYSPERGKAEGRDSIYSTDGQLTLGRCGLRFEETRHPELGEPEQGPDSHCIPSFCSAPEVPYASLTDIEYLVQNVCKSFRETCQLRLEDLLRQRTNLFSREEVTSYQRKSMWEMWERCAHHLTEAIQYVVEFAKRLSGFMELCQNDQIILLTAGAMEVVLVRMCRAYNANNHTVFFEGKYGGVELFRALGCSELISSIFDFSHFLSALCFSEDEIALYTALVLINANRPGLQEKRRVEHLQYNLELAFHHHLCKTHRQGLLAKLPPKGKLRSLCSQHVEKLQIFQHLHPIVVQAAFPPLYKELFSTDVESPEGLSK
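Luciferase reporter read in Schneider cells carrying Gal4-RORγ (mouse) and UAS-Photinus luciferase; cells given compound 1 h before 700 uM copper sulfate induction, then incubated 20 h at ambient temperature.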
Gal4-VP16 FLuc: inhibits Gal4-VP16 luciferase reporter, ROR gamma counter-screen; Drosophila S2 Gal4-VP16 UAS-luciferase, luminescence, 20 h; 310,000 compounds, 3.5% hits; Potency, µM (doses to about 53.6 µM), hits mostly inhibitors;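 also: Gal4-VP16 expression switched on by copper sulfate through the metallothionein promoter; nearly all actives have a fitted effect of over 50% in size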
IL1B secr inh: blocks inflammasome-driven IL-1 beta release | THP-1 LPS/ATP IL-1B secretion, AlphaLISA, 16 h; stronger effect = lower value | AID 743279 | 360,000 compounds, 4.7% hits | activity change, % at 57.5 µM; in the data active = activity change below about -50%; inconclusive = mostly about -30% to -49%
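THP-1 cells pretreated 1 hr with compounds (up to 57.5 uM final), then stimulated with LPS (250 ng/mL final) plus ATP (1.25 mM final); secreted IL-1B measured by AlphaLISA after 16 hr, decreased signal indicating inhibition.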
TDP1 cell noCPT: qHTS for Inhibitors of human tyrosyl-DNA phosphodiesterase 1 (TDP1): qHTS in cells in absence of CPT; AID 686978, 2013; Potency, µM (highest dose often 46.2 µM), usual class: inhibitors; DT40 Tdp1-/- hTDP1 cells, no CPT, ATP luminescence, 48 h; 420,000 compounds, 15% hits; also: nearly all actives have a fitted effect of over 55% in size
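A cellular qHTS used chicken DT40 cells lacking endogenous Tdp1 but carrying stably transfected human TDP1. Compounds were applied without camptothecin, and cell growth kinetics were judged by ATP-dependent luminescence after ≥48 hr.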
Large screens that a line does not name were inactive. Compounds with a hit are over-represented: about 18% of the library has one in this group of screens. Unless noted, calls follow the shape of the dose curve; as a rule, active = well fitted curve in the direction sought with a large enough effect; inconclusive = small, poorly fitted or top-dose-only effect, or another doubt; inactive = no such curve, though single readings can be large; an effect the other way counts as inactive or inconclusive.

COc1ccc(OC)c(Nc2nc(-c3sc(NC(=O)c4ccccc4)nc3C)cs2)c1	none (no result: LDHA block, TDP1 cell CPT, IL1B secr inh, TDP1 cell noCPT)
C#CCOCCOCCOCCNc1nc(N2CCOCC2)nc(N2CCN(C(=O)CCCCCCCCCCNC(=O)[C@H]([C@@H](C)CC)n3cc(CCCCN=C(N)N)nn3)CC2)n1	IL1B secr inh inconclusive (no result: RORgamma inh, Gal4-VP16 FLuc)
C#Cc1cccc(NC(=O)Cc2c[nH]c3ccccc23)c1	none (no result: TDP1 cell CPT, RORgamma inh, Gal4-VP16 FLuc, IL1B secr inh, TDP1 cell noCPT)
CC(C)C(=O)N1N=C(c2ccco2)CC1c1ccc2nccnc2c1 (stereo unspecified)	none (no result: TDP1 cell CPT, RORgamma inh, Gal4-VP16 FLuc, IL1B secr inh, TDP1 cell noCPT)
C=C1C(=O)O[C@@H]2[C@H]1CC[C@H](C)[C@]1(O)CCC(=O)[C@@]21C	TDP1 cell CPT 23.1µM, Gal4-VP16 FLuc inconclusive, IL1B secr inh -68.7, TDP1 cell noCPT inconclusive
Cc1cc(C)c(-c2csc(Cc3nc(-c4cc5ccccc5oc4=O)cs3)n2)cc1C	TDP1 cell CPT 18µM, TDP1 cell noCPT 15µM
CC(=O)NCCNC(=O)C1Cc2c(-c3cccc(NC(C)=O)c3)ccnc2O1 (stereo unspecified)	none (no result: RORgamma inh, Gal4-VP16 FLuc)
C=CCn1c(COc2ccc(C(C)(C)C)cc2)nnc1SCc1c(F)cccc1Cl	none (no result: TDP1 cell CPT, RORgamma inh, Gal4-VP16 FLuc, IL1B secr inh, TDP1 cell noCPT)
CC(C)CN(CC(C)C)C(=O)COc1ccccc1C(N)=O	TDP1 cell CPT inconclusive, TDP1 cell noCPT 11.6µM
CN(C)c1oc(-c2ccco2)nc1S(=O)(=O)c1ccc2c(c1)OCCO2	none (no result: TDP1 cell CPT, RORgamma inh, Gal4-VP16 FLuc, IL1B secr inh, TDP1 cell noCPT)
CC1CCN(CCCNc2cc(NCCO)c([N+](=O)[O-])c3nonc23)CC1	none
C#Cc1cccc(NS(=O)(=O)c2cccs2)c1	none (no result: TDP1 cell CPT, RORgamma inh, Gal4-VP16 FLuc, IL1B secr inh, TDP1 cell noCPT)
CC(C)(C)c1ccc(OCCNC(=S)NC(=O)c2cccnc2)cc1	RORgamma inh 12.6µM, Gal4-VP16 FLuc inconclusive
CO[C@H]1C[C@@H]2CC[C@@H](C)[C@@](O)(O2)C(=O)C(=O)N2CCCC[C@H]2C(=O)O[C@H]([C@H](C)C[C@@H]2CC[C@@H](O)[C@H](OC)C2)CC(=O)[C@H](C)/C=C(\C)[C@@H](O)[C@@H](OC)C(=O)[C@H](C)C[C@H](C)/C=C/C=C/C=C/1C	TDP1 cell CPT 4.5µM, RORgamma inh inconclusive, Gal4-VP16 FLuc inconclusive, TDP1 cell noCPT inconclusive (no result: IL1B secr inh)
CCS(=O)(=O)Nc1ccc(C2=NN(C(=S)Nc3ccccc3)C(c3ccco3)C2)cc1 (stereo unspecified)	TDP1 cell CPT 16.4µM, TDP1 cell noCPT 16.4µM
O=C(NCCCOc1cccc(CN2CCCCC2)c1)c1ccc(Cl)c(Cl)c1	TDP1 cell CPT 18µM, IL1B secr inh inconclusive, TDP1 cell noCPT 13µM
CCn1nc(C(=O)N2CCCC(c3nc4ccccc4s3)C2)c2ccccc2c1=O (stereo unspecified)	none (no result: TDP1 cell CPT, RORgamma inh, Gal4-VP16 FLuc, IL1B secr inh, TDP1 cell noCPT)
Cc1c(Cl)cccc1N(CC(=O)Nc1ccc2c(c1)OCO2)S(C)(=O)=O	none (no result: TDP1 cell CPT, RORgamma inh, Gal4-VP16 FLuc, IL1B secr inh, TDP1 cell noCPT)
NS(=O)(=O)c1ccc(NC(=O)CSc2nc(Nc3ccccc3)nc(N3CCOCC3)n2)cc1	TDP1 cell CPT 20.6µM, TDP1 cell noCPT 16.4µM
COc1cc(/C=N/NC(=O)c2sc(N)c(C#N)c2C)ccc1O	TDP1 cell CPT inconclusive, IL1B secr inh -89.6, TDP1 cell noCPT 14.6µM
CCCCCn1nc(C(=O)NCC2CCOC2)c2ccccc2c1=O (stereo unspecified)	none (no result: TDP1 cell CPT, RORgamma inh, Gal4-VP16 FLuc, IL1B secr inh, TDP1 cell noCPT)
CCCC(C)N(C)CC(=O)N1CCN(c2oc(C)nc2C#N)CC1 (stereo unspecified)	none (no result: TDP1 cell CPT, RORgamma inh, Gal4-VP16 FLuc, IL1B secr inh, TDP1 cell noCPT)
COC(=O)c1ccccc1OCc1ccccc1	none (no result: TDP1 cell CPT, RORgamma inh, Gal4-VP16 FLuc, IL1B secr inh, TDP1 cell noCPT)
Cc1ccc(S(=O)(=O)N(CCC#N)C2CCCCC2)c2nsnc12	TDP1 cell CPT 16µM, TDP1 cell noCPT 18µM
COCCNC(=O)c1cc2cc3ccc(OC)cc3nc2o1	Gal4-VP16 FLuc inconclusive
COc1cccc(CN(C)CC(=O)Nc2sc3c(c2C#N)CCC3)c1OC	none
COc1cccc(-c2nnc(SCC(=O)Nc3cc(C)on3)o2)c1	TDP1 cell CPT 16.4µM, RORgamma inh 12.6µM, TDP1 cell noCPT inconclusive
C=C(Cl)COc1ccccc1C(N)=O	none (no result: TDP1 cell CPT, RORgamma inh, Gal4-VP16 FLuc, IL1B secr inh, TDP1 cell noCPT)
CCN(CC)C(=O)C(Sc1n[nH]c(-c2ccccc2)n1)c1ccccc1 (stereo unspecified)	none (no result: TDP1 cell CPT, RORgamma inh, Gal4-VP16 FLuc, IL1B secr inh, TDP1 cell noCPT)
CCCN1CCC(=NNc2ccc(S(=O)(=O)N3CCOCC3)cc2[N+](=O)[O-])CC1	TDP1 cell CPT 2.6µM, TDP1 cell noCPT 2.6µM
CCOc1ccc2nc(NC(=O)c3cnc(C)cn3)sc2c1	TDP1 cell CPT 15µM, RORgamma inh 1.8µM, Gal4-VP16 FLuc 5.6µM, TDP1 cell noCPT 21µM
Cc1ccc(C)c(NC(=O)CN(CCc2ccccc2)S(=O)(=O)c2ccccc2)c1	TDP1 cell CPT inconclusive, TDP1 cell noCPT inconclusive (no result: RORgamma inh, Gal4-VP16 FLuc, IL1B secr inh)
CCN(CC)c1nc2c(c(=O)n(C)c(=O)n2C)n1CC(=O)c1ccccc1	TDP1 cell CPT inconclusive, TDP1 cell noCPT 23.1µM
O=C(Nc1ccccc1N1CCOCC1)c1ccc([N+](=O)[O-])o1	TDP1 cell CPT 11.6µM, TDP1 cell noCPT 14.6µM
CCn1c2ccccc2c2cc(NC(=O)c3ccc[n+]([O-])c3)ccc21	none (no result: TDP1 cell CPT, RORgamma inh, Gal4-VP16 FLuc, IL1B secr inh, TDP1 cell noCPT)
